For nine molecules, Potency, outcome and max activation results are on record in PubChem BioAssay (Tox21).

The target of assay [1] is Thyrotropin receptor (Homo sapiens) (UniProt P16473). Nature of the assay: qHTS assay to identify small molecule antagonists of the thyroid stimulating hormone receptor (TSHR) signaling pathway (AID 1259385; calls by dose curve; also: nearly all actives have a fitted effect of over 20% in size; also: potency is read from the fitted curve at half-maximal effect). The gist of the method: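 TSHR-HEK293 cells were plated and held 18 h at 37C/5% CO2, then given compound plus Ro20-1724 and stimulated with TSH at 1.5 ng/mL final. After 30 min at room temperature, cAMP was detected with cAMP-d2/anti-cAMP-cryptate (1 h) by fluorescence.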

Assay [2] can be described thus: qHTS assay to identify small molecule agonists of the estrogen receptor alpha (ER-alpha) signaling pathway in the presence of an antagonist - cell viability counter screen (AID 1259386).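 Also: cells exposed to compounds for 22 h at 37 °C before the viability read; nearly all actives have a fitted effect of over 30% in size.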 Also: potency is read from the fitted curve at half-maximal effect. The gist of the method: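 ICI-182,780 at 10.0nM final accompanies the compound titration (15 concentrations, 22hr, 37C) on VM7Luc4E2 cells. The CellTiter-Fluor fluorescence readout runs in the same wells as the luciferase assay.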
On the technique in general: Quantitative high-throughput screening tests each substance at several concentrations.

Assay [3] deals with Progesterone receptor (Homo sapiens) (UniProt P06401). The experiment in a line: qHTS assay to identify small molecule antagonists of the progesterone receptor (PR) signaling pathway (AID 1346795; active = well fitted inhibition curve with a large enough effect in the signal ratio in the repeat runs, not every such curve was filed as active; the % refers to the signal ratio; also: potency is read from the fitted curve at half-maximal effect). The gist of the method: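 Antagonist mode with agonist R5020 at 1 nM final and 16 hr incubation at 37C. Reporter was beta-lactamase driven by UAS in HEK293T (PR-UAS-bla), 2% charcoal-stripped serum; signal from LiveBLAzer FRET substrate, 2 hr at room temperature.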

The nature of assay [4]: qHTS assay to identify small molecule antagonists of the progesterone receptor (PR) signaling pathway - cell viability counter screen (AID 1346798). Also: nearly all actives have a fitted effect of over 50% in size. Also: potency is read from the fitted curve at half-maximal effect. The gist of the method: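 Cytotoxicity read as CellTiter-Glo luminescence (30 min, room temperature) in the same wells as the beta-lactamase readout. HEK293T PR-UAS-bla cells in charcoal-stripped 2% FBS received compound and R5020, then 16 h at 37C, 5% CO2.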

Assay [5] in a line: qHTS assay to identify small molecule agonists of the progesterone receptor (PR) signaling pathway - cell viability counter screen (AID 1346799; calls by dose curve; also: nearly all actives have a fitted effect of over 45% in size; also: potency is read from the fitted curve at half-maximal effect). In a few lines: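 Cytotoxicity measured by CellTiter-Glo luminescence (30 min, RT) in the same wells as the PR beta-lactamase agonist read. Those HEK293T cells had 16 h compound treatment at 37 C in 2% charcoal-stripped FBS medium.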

Assay [6] can be described thus: qHTS assay to identify small molecule antagonists of the TGF-beta/Smad signaling pathway - cell viability counter screen (AID 1346824). Also: nearly all actives have a fitted effect of over 50% in size. The gist of the method:
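SBE-bla HEK 293T cells were plated overnight at 37 C, then given compounds in DMSO plus TGF-beta1 (added as 0.25 ng/mL solution) for 5 hr. After the bla read, CellTiter-Glo was added to the same wells and luminescence read after 30 min at room temperature.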

A short description of assay [7]: qHTS assay to identify small molecule agonists of the TGF-beta/Smad signaling pathway (AID 1346859; active = well fitted activation curve with a large enough effect in the signal ratio in the repeat runs, not every such curve was filed as active; the % refers to the signal ratio; also: series mostly up to about 77 µM). The gist of the method: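 Fluorescence (ex 405 nm; em 460 and 530 nm) was read 2 h after LiveBLAzer FRET substrate at RT. The preceding compound treatment of overnight-plated SBE-bla HEK293T cells lasted 5 h at 37 C.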
Assay [8] has as its target Thyrotropin-releasing hormone receptor (Homo sapiens) (UniProt P34981). The experiment in a line: qHTS assay to identify small molecule antagonists of the thyrotropin-releasing hormone receptor (TRHR) signaling pathway (AID 1346877; active = well fitted inhibition curve with a large enough effect in the repeat runs, not every such curve was filed as active; also: series mostly up to about 51 µM). In a few lines: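 Screening used HEK293 cells engineered with TRHR, with a brief 5 min room-temperature compound exposure preceding addition of TRH to 1 nM. The read-out was kinetic calcium-dye fluorescence, concentration-response from 15 doses in triplicate.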

Assay [9] shares this target. Nature of the assay: qHTS assay to identify small molecule agonists of the thyrotropin-releasing hormone receptor (TRHR) signaling pathway (AID 1346891; calls by dose curve; also: series mostly up to about 58 µM). The gist of the method:
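Agonist-mode intracellular calcium readout: kinetic fluorescence over 3 min at 1 s intervals after compound addition to TRHR-HEK293 cells (18 h seeded, 2 h dye-loaded at 37 C). Fifteen concentrations, triplicates.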

The nature of assay [10]: Human pregnane X receptor (PXR) small molecule agonists, qHTS cell viability counter screen (AID 1346977). Also: nearly all actives have a fitted effect of over 50% in size. Also: potency is read from the fitted curve at half-maximal effect. In a few lines:
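Same-well viability read: CellTiter-Fluor added after 23 hr compound exposure, fluorescence measured 1 hr later. Cells were PXR-Luc HepG2 seeded at 2,000/well in 5% charcoal-stripped FBS medium, rested 5 hr before dosing at 37 C.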

Assay [11] is described as follows: Caspase-3/7 induction in HepG2 cells by small molecules, qHTS assay (AID 1346978). Also: nearly all actives have a fitted effect of over 15% in size. Also: potency is read from the fitted curve at half-maximal effect. In a few lines:
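Wild-type HepG2 cells (2,000/well) were settled 5 h at 37 C, 5% CO2, then exposed to compounds in DMSO for 17 h. Caspase-3/7 activity was read by luminescence 30 min after adding Caspase-Glo 3/7 reagent at room temperature.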

Assay [12] can be described thus: Caspase-3/7 induction in CHO-K1 cells by small molecules, qHTS cell viability counter screen (AID 1346979). Also: nearly all actives have a fitted effect of over 35% in size. Also: potency is read from the fitted curve at half-maximal effect. In a few lines:
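Cytotoxicity counter screen: CellTiter-Fluor added to compound-treated wild-type CHO-K1 cells at 16 h (37C, 5% CO2), fluorescence measured 1 h later; same wells as caspase-3/7 measurement.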

The nature of assay [13]: Caspase-3/7 induction in CHO-K1 cells by small molecules, qHTS assay (AID 1346980). Also: nearly all actives have a fitted effect of over 15% in size. Also: potency is read from the fitted curve at half-maximal effect. In a few lines: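 Wild-type cells were seeded at 1,500 per well and settled 5 hr at 37 C, 5% CO2, then exposed to DMSO-dissolved compounds for 17 hr. Caspase-Glo 3/7 reagent was added, and luminescence was read after 30min at room temperature.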
Assay [14] can be described thus: Caspase-3/7 induction in HepG2 cells by small molecules, qHTS cell viability counter screen (AID 1346981). Also: nearly all actives have a fitted effect of over 30% in size. Also: potency is read from the fitted curve at half-maximal effect. The gist of the method: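 Multiplexed with the caspase-3/7 assay: HepG2 cells, 16 hr compound treatment, CellTiter-Fluor viability detection by fluorescence.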
Assay [15] has as its target Nuclear receptor subfamily 1 group I member 2 (Homo sapiens) (UniProt O75469). The experiment in a line: Human pregnane X receptor (PXR) small molecule agonists, qHTS assay (AID 1346982). Also: nearly all actives have a fitted effect of over 35% in size. Also: potency is read from the fitted curve at half-maximal effect. In a few lines:
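We seeded PXR-Luc HepG2 cells in assay medium containing 5% charcoal-stripped FBS, added compounds 5 hr later, incubated 24 hr, and read luminescence with ONE-Glo reagent.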

A short description of assay [16]: qHTS assay to identify small molecule agonists of the TGF-beta/Smad signaling pathway - cell viability counter screen (AID 1346829). Also: nearly all actives have a fitted effect of over 45% in size. Also: potency is read from the fitted curve at half-maximal effect. In a few lines:
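Here the cytotoxicity of library compounds is measured in SBE-bla HEK 293T cells treated for 5 hr, using CellTiter-Glo added to wells already read for the beta-lactamase reporter.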

The target of assay [17] is Nuclear receptor subfamily 1 group I member 2 (Rattus norvegicus) (UniProt Q9R1A7). The experiment in a line: Rat pregnane X receptor (rPXR) activation by small molecules, qHTS assay (AID 1346983). Also: nearly all actives have a fitted effect of over 20% in size. Particulars: rPXR luciferase reporter cells, One-Glo luminescence, 24 h; max activation: stronger effect = higher value. The gist of the method:
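Cell-based rPXR luciferase reporter assay, 2,000 cells per well, rested 5hr at 37 C before compound addition in DMSO, then 24 hr at 37 C. One-Glo reagent was added and luminescence read after 30 min at room temperature.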

In assay [18] the target is Nuclear receptor subfamily 1 group I member 2 (Homo sapiens) (UniProt O75469). Nature of the assay: Human pregnane X receptor (PXR) activation by small molecules, qHTS assay (AID 1346985). Also: nearly all actives have a fitted effect of over 40% in size. The gist of the method: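 DPX-2 cells (HepG2 co-transfected with a PXR response element and a CYP3A4-promoter luciferase construct) were seeded at 2,000 per well, rested 5 hr at 37C, then exposed to DMSO-dissolved compounds for 24 hr. Activation was read as luciferase luminescence.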

The target in assay [19] is Progesterone receptor (Homo sapiens) (UniProt P06401). Nature of the assay: qHTS assay to identify small molecule agonists of the progesterone receptor (PR) signaling pathway (AID 1346784; calls by dose curve; also: nearly all actives have a fitted effect of over 30% in size). The gist of the method: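 Agonist qHTS: compounds pinned onto 3,000 PR-UAS-bla HEK 293T cells per well in charcoal-stripped serum medium, 16hr at 37C, then beta-lactamase activity measured by LiveBLAzer FRET fluorescence after 2 hours at room temperature.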

Values without a mark were called inactive. Records with an inconclusive call do not appear. Activity calls are given as the source filed them. Unless noted, calls follow the shape of the dose curve; as a rule, active = well fitted curve in the direction sought with a large enough effect in the repeat runs; inconclusive = weak or mixed curves; inactive = no such curve, though single readings can be large; an effect the other way counts as inactive or inconclusive.
% is scaled to controls: 0 for no effect and ±100 for the full control effect.

Thyrotropin-releasing hormone receptor (Homo sapiens), sequence (P34981 whole entry, looked up): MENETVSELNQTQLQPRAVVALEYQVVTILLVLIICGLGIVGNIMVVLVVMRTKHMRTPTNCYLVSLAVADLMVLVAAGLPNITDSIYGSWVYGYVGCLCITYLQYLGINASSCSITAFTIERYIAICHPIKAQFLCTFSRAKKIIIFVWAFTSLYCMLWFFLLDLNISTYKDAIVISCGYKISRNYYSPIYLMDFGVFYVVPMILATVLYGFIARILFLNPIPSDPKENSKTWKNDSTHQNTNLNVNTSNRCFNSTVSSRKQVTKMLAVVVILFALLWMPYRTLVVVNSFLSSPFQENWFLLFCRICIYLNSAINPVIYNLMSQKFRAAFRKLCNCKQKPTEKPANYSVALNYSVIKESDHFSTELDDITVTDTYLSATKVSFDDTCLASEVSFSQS
Thyrotropin receptor (Homo sapiens), sequence (P16473 whole entry, looked up): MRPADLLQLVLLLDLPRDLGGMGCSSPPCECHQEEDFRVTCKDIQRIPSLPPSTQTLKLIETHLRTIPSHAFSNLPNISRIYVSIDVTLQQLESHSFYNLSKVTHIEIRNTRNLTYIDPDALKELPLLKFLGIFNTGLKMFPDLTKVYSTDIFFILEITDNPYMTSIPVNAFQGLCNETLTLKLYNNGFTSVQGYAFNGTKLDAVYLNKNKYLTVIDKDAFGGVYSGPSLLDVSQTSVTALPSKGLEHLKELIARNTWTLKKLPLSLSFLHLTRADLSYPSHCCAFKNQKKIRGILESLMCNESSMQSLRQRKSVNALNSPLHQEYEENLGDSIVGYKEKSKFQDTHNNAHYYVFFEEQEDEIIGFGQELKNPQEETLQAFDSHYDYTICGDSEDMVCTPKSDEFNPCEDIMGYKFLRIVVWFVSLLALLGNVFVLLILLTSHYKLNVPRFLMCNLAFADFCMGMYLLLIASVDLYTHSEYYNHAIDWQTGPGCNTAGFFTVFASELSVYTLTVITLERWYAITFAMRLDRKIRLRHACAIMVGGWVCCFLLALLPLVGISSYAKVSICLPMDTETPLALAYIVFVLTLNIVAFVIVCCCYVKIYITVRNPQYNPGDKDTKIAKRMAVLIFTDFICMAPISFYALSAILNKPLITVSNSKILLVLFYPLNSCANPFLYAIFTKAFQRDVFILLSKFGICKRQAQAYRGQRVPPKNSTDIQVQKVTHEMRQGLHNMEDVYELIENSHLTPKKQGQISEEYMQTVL
Nuclear receptor subfamily 1 group I member 2 (Homo sapiens), sequence (O75469 whole entry, looked up): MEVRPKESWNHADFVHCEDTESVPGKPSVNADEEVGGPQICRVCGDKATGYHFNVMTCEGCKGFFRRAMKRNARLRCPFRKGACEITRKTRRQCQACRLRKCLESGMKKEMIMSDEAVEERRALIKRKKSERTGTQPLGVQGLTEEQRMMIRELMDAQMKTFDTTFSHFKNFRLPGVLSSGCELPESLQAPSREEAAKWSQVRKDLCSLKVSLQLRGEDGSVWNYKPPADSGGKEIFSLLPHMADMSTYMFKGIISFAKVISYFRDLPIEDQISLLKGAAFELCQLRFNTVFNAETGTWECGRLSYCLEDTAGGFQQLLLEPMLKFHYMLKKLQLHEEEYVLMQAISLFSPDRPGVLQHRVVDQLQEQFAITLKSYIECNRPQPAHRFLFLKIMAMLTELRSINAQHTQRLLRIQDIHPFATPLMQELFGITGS
Progesterone receptor (Homo sapiens), sequence (P06401 whole entry, looked up): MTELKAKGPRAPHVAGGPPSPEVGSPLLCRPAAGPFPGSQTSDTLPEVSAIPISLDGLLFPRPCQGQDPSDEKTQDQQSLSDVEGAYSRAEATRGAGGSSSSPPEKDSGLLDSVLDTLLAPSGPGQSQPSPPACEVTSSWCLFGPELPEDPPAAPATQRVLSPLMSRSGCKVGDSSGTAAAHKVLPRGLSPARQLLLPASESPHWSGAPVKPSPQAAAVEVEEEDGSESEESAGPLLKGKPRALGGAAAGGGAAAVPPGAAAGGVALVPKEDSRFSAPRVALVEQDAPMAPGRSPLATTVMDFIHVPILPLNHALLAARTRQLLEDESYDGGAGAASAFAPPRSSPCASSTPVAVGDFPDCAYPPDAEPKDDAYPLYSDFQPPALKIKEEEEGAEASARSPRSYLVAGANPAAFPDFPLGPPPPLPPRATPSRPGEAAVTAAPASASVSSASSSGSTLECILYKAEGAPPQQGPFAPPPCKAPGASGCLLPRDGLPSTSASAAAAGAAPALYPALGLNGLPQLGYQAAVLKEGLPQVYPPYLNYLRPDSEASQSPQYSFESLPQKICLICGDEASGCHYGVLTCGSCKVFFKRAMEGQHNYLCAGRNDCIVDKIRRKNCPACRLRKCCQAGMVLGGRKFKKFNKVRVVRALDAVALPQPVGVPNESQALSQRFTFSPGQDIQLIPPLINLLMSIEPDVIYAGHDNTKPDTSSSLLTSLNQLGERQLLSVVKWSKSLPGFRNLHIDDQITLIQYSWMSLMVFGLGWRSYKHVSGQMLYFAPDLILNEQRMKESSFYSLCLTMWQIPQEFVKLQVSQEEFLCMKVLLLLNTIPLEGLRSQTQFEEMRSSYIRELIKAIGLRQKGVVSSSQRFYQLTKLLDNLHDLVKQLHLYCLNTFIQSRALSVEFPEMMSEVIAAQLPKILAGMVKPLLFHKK
Nuclear receptor subfamily 1 group I member 2 (Rattus norvegicus), sequence (Q9R1A7 whole entry, looked up): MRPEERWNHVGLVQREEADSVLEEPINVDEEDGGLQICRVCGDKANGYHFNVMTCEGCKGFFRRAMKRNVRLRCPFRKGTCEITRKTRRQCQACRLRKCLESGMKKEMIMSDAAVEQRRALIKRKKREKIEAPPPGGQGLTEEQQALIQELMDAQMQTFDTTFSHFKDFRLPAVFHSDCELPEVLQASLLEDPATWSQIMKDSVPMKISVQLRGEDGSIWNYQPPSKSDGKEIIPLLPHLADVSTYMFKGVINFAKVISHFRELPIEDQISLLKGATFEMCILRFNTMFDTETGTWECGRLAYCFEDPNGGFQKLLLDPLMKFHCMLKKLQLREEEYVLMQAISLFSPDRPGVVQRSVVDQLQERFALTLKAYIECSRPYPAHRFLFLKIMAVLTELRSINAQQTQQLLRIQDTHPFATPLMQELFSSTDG

As to `CCCCCCCCCI`, the Potency result in [1], in assay [2], in assay [3], in assay [4], in [5] and in assay [6] was “inactive” throughout. Also, the Potency result in [7], in assay [9], in assay [10], in assay [11], in [12] and in assay [13] was “inactive” in each case. For the same molecule, the Potency entry in assay [14] and in assay [15] was “inactive” each time. Also, in assay [8], the molecule was classed as inactive.

With `OCCN1CCN(CCCN2c3ccccc3Sc3ccc(Cl)cc32)CC1`, the Potency in assay [1] is 29.8 µM (active); in [4], 23.7 µM (active); in [5], 13.3 µM (active); in assay [10], 29.8 µM (active); in assay [12], 29.8 µM (active); in [14] it was 26.6 µM (active). For the same molecule, the Potency in assay [15] was 10.6 µM (active). Also, the Potency entry in [2], in [6], in assay [16], in [7], in assay [9] and in assay [18] was “inactive” throughout. In [8], the outcome was inactive. Further, the max activation in [17] is 5.45%.

On to `O=[N+]([O-])c1cc(C2CCCCC2)c(O)c([N+](=O)[O-])c1`, for which the Potency entry in assay [1], in [6], in assay [16], in [11] and in assay [13] was “inactive” each time. The Potency in assay [2] was 15.3 µM (active); in assay [3], 24.3 µM (active); in [10] it was 4.31 µM (active); in assay [12] it was 7.67 µM (active); in assay [14], 15.3 µM (active); in assay [15], 8.61 µM (active).

`O=C=Nc1ccc(Cl)c(Cl)c1`: the Potency result in assay [1], in assay [2], in assay [19], in assay [7], in [10] and in assay [11] was “inactive” throughout. The Potency result in assay [12] and in assay [14] was “inactive” throughout. In addition, the figures for the Potency in [5] and in [15] were 23.9 µM (active) and 26.9 µM (active), respectively.

Turning to `CC(C)C[C@H](NC(=O)[C@H](CCc1ccccc1)NC(=O)CN1CCOCC1)C(=O)N[C@@H](Cc1ccccc1)C(=O)N[C@@H](CC(C)C)C(=O)[C@@]1(C)CO1`, the Potency result in assay [1], in assay [2], in assay [4], in assay [6], in assay [16] and in assay [7] was “inactive” throughout. The Potency result in assay [9] is “inactive”. Further, in [8], the molecule was classed as inactive. For the same molecule, the Potency is 0.075 µM (active) in assay [10]; 0.266 µM (active) in assay [11]; 0.0944 µM (active) in assay [12]; 0.0473 µM (active) in assay [13]; 0.0376 µM (active) in assay [15].

As for `OC1(c2ccccc2)CCNCC1`, the Potency result in [1], in [2], in [4], in assay [16], in assay [7] and in assay [9] was “inactive” in each case. The Potency result in assay [10], in [11], in assay [12], in assay [13], in assay [14] and in assay [15] was “inactive” in each case. Moreover, the molecule was called inactive in assay [8].

With `CC(C)(C)C(=O)C(=O)O`, the Potency result in assay [2], in [19], in assay [3], in assay [4], in assay [6] and in assay [16] was “inactive” each time. For the same molecule, the Potency result in assay [7], in [9], in assay [11], in assay [12], in assay [13] and in assay [14] was “inactive” in each case. Moreover, the outcome in assay [8] was inactive.

Turning to `CCCCN(CCCC)C(C(N)=O)c1ccc(OC)cc1` (stereo not drawn), the Potency result in [2], in [19], in assay [3], in assay [4], in assay [6] and in assay [16] was “inactive” each time. The Potency entry in assay [7], in [10], in [11], in [12] and in assay [14] was “inactive” each time. Moreover, in assay [15], the Potency was 11.9 µM (active).

As for `CN1C(=O)N(c2ccccc2Br)Cc2cnc(Nc3ccc4c(c3)OCC(CO)O4)nc21` (stereo not drawn), the Potency entry in assay [1], in [7] and in assay [9] was “inactive” each time. Also, the Potency was 38.6 µM (active) in [4]; 34.7 µM (active) in assay [16]; 30.6 µM (active) in assay [10]; 6.11 µM (active) in assay [11]; 24.3 µM (active) in assay [12]; 15.4 µM (active) in [14]. Besides, the Potency in assay [15] is 0.0154 µM (active). Moreover, the result in assay [8] was inactive.
